PubChem BioAssay (EPA / NIEHS)
Calls of active or inactive are those of the source. Rule for the calls: active = hit-call score of the fitted dose curve at least 0.9, where 1 is the maximum; inactive = score below 0.9.

Key:
Conditions in all cases: mRNA level, 48 h; actives raise or lower the signal
[1] = read-out: Cytochrome P450 7A1 (Homo sapiens) (UniProt P22680); experiment: LTEA_HepaRG_CYP7A1: Life Technologies and Expression Analysis (LTEA) Assay for Cytochrome P450 7A1 (CYP7A1) using HepaRG (AID 2283496)
Summary of the method: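 HepaRG cells plated 48 h, then switched to serum-free induction medium and exposed in duplicate for 48 h to 8-point half-log series from 100 uM in 0.5% DMSO. CYP7A1 mRNA by qRT-PCR (TaqMan), normalized to ACTB/GAPDH/POLR2A; bidirectional fit versus DMSO.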

[2] = read-out: Glutathione S-Transferase (GSTA2), GSTA2 (gene 2939); experiment: LTEA_HepaRG_GSTA2: Life Technologies and Expression Analysis (LTEA) Assay for Glutathione S-Transferase (GSTA2) using HepaRG (AID 2283497)
Summary of the method: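 Human HepaRG cells, plated 48 h, then exposed in serum-free induction medium for 48 h to eight half-log concentrations up to 100 uM in 0.5% DMSO, duplicate. GSTA2 mRNA by qRT-PCR, normalized to ACTB/GAPDH/POLR2A; bidirectional fit versus DMSO.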

[3] = read-out: Glutamate-cysteine ligase catalytic (GCLC), GCLC (gene 2729); experiment: LTEA_HepaRG_GCLC: Life Technologies and Expression Analysis (LTEA) Assay for Glutamate-cysteine ligase catalytic (GCLC) using HepaRG (AID 2283498)
Summary of the method: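 Differentiated human HepaRG cells, plated 48 h then switched to serum-free induction medium, were exposed in duplicate for 48 h to 8 half-log concentrations topping at 100 uM in 0.5% DMSO. GCLC mRNA was quantified by qRT-PCR against ACTB, GAPDH and POLR2A.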

[4] = read-out: growth arrest and DNA damage 45 (GADD45G), GADD45G (gene 10912); experiment: LTEA_HepaRG_GADD45G: Life Technologies and Expression Analysis (LTEA) Assay for growth arrest and DNA damage 45 (GADD45G) using HepaRG (AID 2283499)
Summary of the method: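 Differentiated human HepaRG cells in serum-free induction medium were exposed for 48 h to 8 half-log concentrations up to 100 uM in 0.5% DMSO, in duplicate. GADD45G mRNA was measured by TaqMan qRT-PCR, normalised to ACTB, GAPDH and POLR2A, and fitted bidirectionally against DMSO.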

[5] = read-out: Glutamate-cysteine ligase regulatory (GCLM), GCLM (gene 2730); experiment: LTEA_HepaRG_GCLM: Life Technologies and Expression Analysis (LTEA) Assay for Glutamate-cysteine ligase regulatory (GCLM) using HepaRG (AID 2283500)
Summary of the method: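 Differentiated HepaRG cells exposed 48 h in serum-free induction medium to eight half-log concentrations up to 100 uM (0.5% DMSO). GCLM mRNA by TaqMan qRT-PCR, normalized to ACTB, GAPDH and POLR2A; bidirectional fit versus DMSO.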

[6] = read-out: Glutathione S-transferase M3 (GSTM3), GSTM3 (gene 2947); experiment: LTEA_HepaRG_GSTM3: Life Technologies and Expression Analysis (LTEA) Assay for Glutathione S-transferase M3 (GSTM3) using HepaRG (AID 2283501)
Summary of the method: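 Differentiated HepaRG cells in serum-free induction medium were exposed in duplicate for 48 h to 8 half-log concentrations up to 100 uM in 0.5% DMSO. GSTM3 mRNA was measured by TaqMan qRT-PCR, normalized to ACTB/GAPDH/POLR2A, and fitted bidirectionally versus DMSO.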

[7] = read-out: Heat shock 70 kDa protein 1 (HSPA1A), gene 3303; experiment: LTEA_HepaRG_HSPA1A: Life Technologies and Expression Analysis (LTEA) Assay for Heat shock 70 kDa protein 1 (HSPA1A) using HepaRG (AID 2283502)
Summary of the method: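 Human HepaRG cells in serum-free induction medium were exposed in duplicate for 48 h to 8 half-log concentrations, highest 100 uM, in 0.5% DMSO. HSPA1A mRNA read by TaqMan qRT-PCR, normalized to ACTB, GAPDH, POLR2A, fitted bidirectionally against DMSO.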

[8] = read-out: Hypoxia-inducible factor 1-alpha (Homo sapiens) (UniProt Q16665); experiment: LTEA_HepaRG_HIF1A: Life Technologies and Expression Analysis (LTEA) Assay for Hypoxia-inducible factor 1 (HIF1A) Trancription factor using HepaRG (AID 2283503)
Summary of the method: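 Differentiated HepaRG cells in serum-free induction medium exposed 48 h, in duplicate, to 8-point half-log series from 100 uM in 0.5% DMSO. HIF1A mRNA measured by TaqMan qRT-PCR, normalized to ACTB/GAPDH/POLR2A, fitted bidirectionally versus DMSO.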

[9] = read-out: 3-Hydroxy-3-Methylglutaryl-CoA Synthase 2 (HMGCS2), HMGCS2 (gene 3158); experiment: LTEA_HepaRG_HMGCS2: Life Technologies and Expression Analysis (LTEA) Assay for 3-Hydroxy-3-Methylglutaryl-CoA Synthase 2 (HMGCS2) using HepaRG (AID 2283504)
Summary of the method: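 Differentiated human HepaRG cells were exposed in duplicate for 48 h in serum-free induction medium to eight concentrations (top 100 uM, half-log steps, 0.5% DMSO). HMGCS2 mRNA was quantified by TaqMan qRT-PCR, normalised to ACTB, GAPDH and POLR2A, then fitted bidirectionally against DMSO.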

[10] = read-out: HGF (gene 3082); experiment: LTEA_HepaRG_HGF: Life Technologies and Expression Analysis (LTEA) Assay for Hepatocyte Growth Facto (HGF) using HepaRG (AID 2283505)
Summary of the method: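 Differentiated human HepaRG cells in serum-free induction medium were exposed in duplicate for 48 h to eight concentrations (top 100 uM, half-log steps, 0.5% DMSO). HGF mRNA was quantified by qRT-PCR, normalized to ACTB, GAPDH and POLR2A.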

[11] = read-out: Insulin Like Growth Factor 1 (IGF1), IGF1 (gene 3479); experiment: LTEA_HepaRG_IGF1: Life Technologies and Expression Analysis (LTEA) Assay for Insulin Like Growth Factor 1 (IGF1) using HepaRG (AID 2283506)
Summary of the method: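 Differentiated HepaRG cells in serum-free induction medium, exposed 48 h in duplicate to 8 half-log concentrations up to 100 uM in 0.5% DMSO. IGF1 mRNA by Fluidigm qRT-PCR, normalised to ACTB, GAPDH and POLR2A.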

[12] = read-out: Intercellular Adhesion Molecule 1 (ICAM1), ICAM1 (gene 3383); experiment: LTEA_HepaRG_ICAM1: Life Technologies and Expression Analysis (LTEA) Assay for Intercellular Adhesion Molecule 1 (ICAM1) using HepaRG (AID 2283507)
Summary of the method: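 Differentiated HepaRG cells in serum-free induction medium were exposed in duplicate for 48 h to eight half-log concentrations up to 100 uM in 0.5% DMSO. Transcript levels were measured by qRT-PCR normalized to ACTB, GAPDH and POLR2A; bidirectional fits relative to DMSO.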

[13] = read-out: Insulin-like growth factor-binding protein 1 (IGFBP1), IGFBP1 (gene 3484); experiment: LTEA_HepaRG_IGFBP1: Life Technologies and Expression Analysis (LTEA) Assay for Insulin-like growth factor-binding protein 1 (IGFBP1) using HepaRG (AID 2283508)
Summary of the method: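 Differentiated human HepaRG cells in serum-free induction medium were exposed in duplicate for 48 h to eight concentrations, top 100 uM with half-log dilutions, in 0.5% DMSO. Transcript levels came from qRT-PCR normalised to ACTB, GAPDH and POLR2A, fitted bidirectionally against DMSO.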

[14] = read-out: Interleukin 6 (IL6), IL6 (gene 3569); experiment: LTEA_HepaRG_IL6: Life Technologies and Expression Analysis (LTEA) Assay for Interleukin 6 (IL6) using HepaRG (AID 2283509)
Summary of the method: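 Differentiated human HepaRG cells, plated 48 h then switched to serum-free induction medium, were exposed in duplicate for 48 h to eight half-log concentrations up to 100 uM in 0.5% DMSO. IL6 mRNA measured by qRT-PCR, normalized to ACTB/GAPDH/POLR2A.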

[15] = read-out: Interleukin 6 Receptor (IL6R), IL6R (gene 3570); experiment: LTEA_HepaRG_IL6R: Life Technologies and Expression Analysis (LTEA) Assay for Interleukin 6 Receptor (IL6R) using HepaRG (AID 2283510);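 for AC50: TaqMan qRT-PCR signal normalized to ACTB GAPDH and POLR2A housekeeping genes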
Summary of the method: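 Differentiated HepaRG cells, plated 48 h, then exposed in duplicate for 48 h in serum-free induction medium to 8 half-log concentrations (top 100 uM, 0.5% DMSO). IL6R mRNA measured by TaqMan qRT-PCR, normalized to ACTB/GAPDH/POLR2A; bidirectional fit vs DMSO.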

[16] = read-out: Potassium channel subfamily K member 1 (KCNK1), KCNK1 (gene 3775); experiment: LTEA_HepaRG_KCNK1: Life Technologies and Expression Analysis (LTEA) Assay for Potassium channel subfamily K member 1 (KCNK1) using HepaRG (AID 2283511)
Summary of the method: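 Differentiated human HepaRG cells in serum-free induction medium were exposed in duplicate for 48 h to 8 half-log concentrations up to 100 uM in 0.5% DMSO. KCNK1 mRNA was measured by TaqMan qRT-PCR, normalized to ACTB, GAPDH and POLR2A, and fitted bidirectionally versus DMSO.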

[17] = read-out: Keratin 19 (KRT19), KRT19 (gene 3880); experiment: LTEA_HepaRG_KRT19: Life Technologies and Expression Analysis (LTEA) Assay for Keratin 19 (KRT19) using HepaRG (AID 2283512)
Summary of the method: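 Differentiated human HepaRG cells, plated 48 h, were exposed in duplicate for 48 h in serum-free induction medium to eight half-log concentrations up to 100 uM in 0.5% DMSO. KRT19 mRNA was quantified by qRT-PCR, normalized to ACTB, GAPDH and POLR2A, and fitted bidirectionally versus DMSO.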

[18] = read-out: Lipase C (LIPC), LIPC (gene 3990); experiment: LTEA_HepaRG_LIPC: Life Technologies and Expression Analysis (LTEA) Assay for Lipase C (LIPC) using HepaRG (AID 2283514)
Summary of the method: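 Differentiated human HepaRG cells in serum-free induction medium were exposed in duplicate for 48 h to eight concentrations (top 100 uM, half-log steps, 0.5% DMSO). LIPC mRNA was quantified by TaqMan qRT-PCR, normalized to ACTB, GAPDH and POLR2A, with bidirectional fitting versus DMSO.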

[19] = read-out: Lipoprotein lipase (LPL), LPL (gene 4023); experiment: LTEA_HepaRG_LPL: Life Technologies and Expression Analysis (LTEA) Assay for Lipoprotein lipase (LPL) using HepaRG (AID 2283515)
Summary of the method: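 Differentiated human HepaRG cells in serum-free induction medium were exposed in duplicate for 48 h to eight half-log concentrations (top 100 uM) in 0.5% DMSO. LPL mRNA was quantified by TaqMan qRT-PCR, normalized to ACTB, GAPDH and POLR2A.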

Measured: AC50

Sequence of Hypoxia-inducible factor 1-alpha (Homo sapiens) (Q16665 whole entry, looked up): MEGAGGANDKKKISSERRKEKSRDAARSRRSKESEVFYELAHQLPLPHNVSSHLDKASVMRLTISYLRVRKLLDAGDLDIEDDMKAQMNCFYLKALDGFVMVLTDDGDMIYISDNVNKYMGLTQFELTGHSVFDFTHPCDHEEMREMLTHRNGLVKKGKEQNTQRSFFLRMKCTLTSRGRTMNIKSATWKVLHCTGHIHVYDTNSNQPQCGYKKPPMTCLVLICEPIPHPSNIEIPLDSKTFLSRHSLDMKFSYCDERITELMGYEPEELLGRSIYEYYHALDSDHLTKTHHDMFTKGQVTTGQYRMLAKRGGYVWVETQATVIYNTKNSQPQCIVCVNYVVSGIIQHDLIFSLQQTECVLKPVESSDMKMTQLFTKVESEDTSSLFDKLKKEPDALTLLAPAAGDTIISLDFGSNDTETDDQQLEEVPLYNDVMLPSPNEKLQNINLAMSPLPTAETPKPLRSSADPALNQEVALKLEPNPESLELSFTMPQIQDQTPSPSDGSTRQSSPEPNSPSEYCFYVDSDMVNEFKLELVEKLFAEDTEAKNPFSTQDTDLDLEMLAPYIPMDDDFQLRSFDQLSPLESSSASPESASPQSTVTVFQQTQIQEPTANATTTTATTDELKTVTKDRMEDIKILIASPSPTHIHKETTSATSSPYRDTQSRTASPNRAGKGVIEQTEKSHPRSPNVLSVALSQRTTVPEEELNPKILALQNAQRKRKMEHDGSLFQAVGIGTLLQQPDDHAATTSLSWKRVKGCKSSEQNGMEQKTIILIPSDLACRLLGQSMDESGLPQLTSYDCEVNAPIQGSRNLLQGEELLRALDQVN

CCCCCCCCOc1ccc(C(=O)c2ccccc2)c(O)c1
inactive: all assays above

CCCOC(=O)c1cc(O)c(O)c(O)c1
active: [1] 17.9 µM | [9] 50 µM | [11] 11.4 µM
not listed: [12]
inactive: all other assays above

Cc1cc2c(cc1C(F)(F)F)N(C(=O)Nc1ccc(Oc3cccnc3C)nc1)CC2
active: [1] 46 µM | [2] 26 µM | [3] 60.7 µM | [7] 80.9 µM | [8] 11.3 µM | [9] 29.2 µM | [18] 46 µM | [19] 80.4 µM
inactive: all other assays above

O=C(O)Cc1cc(I)c(Oc2ccc(O)c(I)c2)c(I)c1
active: [1] 56.8 µM | [2] 84.7 µM | [4] 70.3 µM | [5] 79 µM | [7] 79.7 µM | [9] 77.1 µM | [10] 66.8 µM | [11] 93.7 µM | [12] 64.4 µM | [13] 71.1 µM | [14] 80.4 µM | [15] 42.7 µM | [16] 64.3 µM | [17] 0.631 µM | [18] 88.5 µM | [19] 65.7 µM
inactive: [3] | [6]

CO[C@H]1/C=C/O[C@@]2(C)Oc3c(C)c(O)c4c(O)c(c(/C=N/N5CCN(C)CC5)c(O)c4c3C2=O)NC(=O)/C(C)=C\C=C\[C@H](C)[C@H](O)[C@@H](C)[C@@H](O)[C@@H](C)[C@H](OC(C)=O)[C@@H]1C
active: [1] 1.62 µM | [2] 0.379 µM | [11] 4.12 µM
not listed: [8]
inactive: all other assays above

Cc1ccc2oc(CN(Cc3ccccc3)C(=O)Nc3c(F)cc(F)cc3F)c(-c3ccc(Cl)cc3)c2c1
active: [1] 5.31 µM | [2] 44.2 µM | [4] 77.2 µM | [5] 44.2 µM | [9] 44.2 µM | [11] 30.2 µM | [13] 70.8 µM | [18] 44.2 µM | [19] 56.4 µM
inactive: all other assays above

OCCO
not listed: [1]
inactive: all other assays above

CN1C(=O)CC[C@H]1c1cccnc1
not listed: [8]
inactive: all other assays above

O=C(O)c1ccccc1-n1cc(C(=O)O)c(=O)c2cc(Nc3c(F)cc(F)cc3Cl)c(Cl)cc21
inactive: all assays above

CCN(Cc1cccnc1)C(=O)c1cccc(Cl)c1[C@]1(C)C(=O)N(Cc2ccc(OC)cc2OC)c2ccc(Cl)cc21
active: [1] 22.3 µM | [2] 25.8 µM | [3] 22.4 µM | [5] 20.1 µM | [7] 6.92 µM | [9] 21.8 µM | [10] 21.9 µM | [11] 14.4 µM | [12] 21.2 µM | [13] 17.5 µM | [14] 24.9 µM | [15] 19.9 µM | [16] 15 µM | [17] 27 µM | [18] 19.9 µM | [19] 10.4 µM
inactive: [4] | [6] | [8]
